Experimental data: the supplement of paper PMC10127200
Counter-ions that a name gives are not always drawn.

Tests used:
Experiment in all cases: Euclidean distance of Cell Painting phenotypic profile (signed KS, 77 features) to DMSO centroid (dimensionless distance); 5 or 10 uM (library dependent); higher = stronger phenotypic change vs DMSO (phenoactivity)
Conditions in all cases: 48 h
786-O = system: 786-O
Procedure, shortened: (§1)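 Stained cells were imaged confocally at 20X with 9 fields per well, after 48 h of exposure to library compounds at 10 or 5 uM (set by library; 0.1% DMSO final). The cells were five cancer lines and a healthy fibroblast line. From the images, Harmony extracted 77 features, each expressed as a signed Kolmogorov-Smirnov statistic relative to same-plate vehicle wells. Phenoactivity is measured as Euclidean distance to the median vehicle profile, using plate-position-corrected, correlation-weighted profiles averaged across replicates at the top dose.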

A549 = system: A549
Procedure, shortened: as §1

DU145 = system: DU145
Procedure, shortened: as §1

FB = system: FB
Procedure, shortened: as §1

HEPG2 = system: HEPG2
Procedure, shortened: as §1

OVCAR4 = system: OVCAR4
Procedure, shortened: as §1

Structure (SMILES) | Euclidean distance (786-O) | Euclidean distance (A549) | Euclidean distance (DU145) | Euclidean distance (FB) | Euclidean distance (HEPG2) | Euclidean distance (OVCAR4)
Cc1cc2ncc(C(=O)NCC(C)(C)NCC(=O)N3CCC[C@H]3C#N)cn2n1 [Anagliptin] | 1.08 | 1.14 | 1.17 | 1.29 | 0.393 | 1.17
Cc1cn([C@H]2O[C@@H](CO)[C@H](O)[C@H]2F)c(=O)[nH]c1=O [Clevudine] | 1.08 | 0.649 | 1.79 | 0.837 | 0.504 | 1.03
CC(=O)O[C@@]12CO[C@@H]1C[C@H](O)[C@@]1(C)C(=O)[C@H](O)C3=C(C)[C@@H](OC(=O)[C@H](O)[C@@H](NC(=O)OC(C)(C)C)c4ccccc4)C[C@@](O)([C@@H](OC(=O)c4ccccc4)[C@H]21)C3(C)C [Docetaxel Trihydrate] | 3.61 | 3.08 | 3.17 | 2.26 | 2.15 | 2.49
CC(COc1ccccc1)N(CCCl)Cc1ccccc1 (configuration not stated) [Phenoxybenzamine HCl] | 1.48 | 0.892 | 1.06 | 0.978 | 0.778 | 1.55
COc1ccc(C2=N[C@@H](c3ccc(Cl)cc3)[C@@H](c3ccc(Cl)cc3)N2C(=O)N2CCNC(=O)C2)c(OC(C)C)c1 [Nutlin-3] | 1.4 | 3.54 | 1.03 | 2.68 | 2.58 | 1.17
Clc1ccc(C(Cn2ccnc2)OCc2csc3c(Cl)cccc23)c(Cl)c1 (configuration not stated) [Sertaconazole nitrate] | 1.47 | 1.42 | 1.2 | 1.26 | 0.627 | 1.61
CCOc1ccc(C[C@H]2NC(=O)CCSSC[C@@H](C(=O)N3CCC[C@H]3C(=O)N[C@@H](CCCN)C(=O)NCC(N)=O)NC(=O)[C@H](CC(N)=O)NC(=O)[C@H]([C@@H](C)O)NC(=O)[C@H]([C@@H](C)CC)NC2=O)cc1 [Atosiban Acetate] | 1.21 | 1.46 | 1.05 | 1.59 | 1.37 | 1.9
Cc1cc(S(=O)(=O)O)c2c(C)ccc(C(C)C)cc1-2 [Sodium gualenate] | 1.2 | 0.401 | 0.867 | 1.3 | 1.18 | 1.13
CS(=O)(=O)c1cccc(CNc2nc(Nc3ccc4c(c3)CCC(=O)N4)ncc2C(F)(F)F)c1 | 3.16 | 2.6 | 3.07 | 3.24 |  | 1.34
O=C1[C@H](CC[C@H](O)c2ccc(F)cc2)[C@@H](c2ccc(O)cc2)N1c1ccc(F)cc1 [Ezetimibe] | 1.74 | 1 | 3.08 | 1.36 | 2.26 | 1.34
CCCCCOC(=O)Nc1nc(=O)n([C@@H]2O[C@H](C)[C@@H](O)[C@H]2O)cc1F [Capecitabine] | 1.77 | 0.754 | 1.15 | 0.899 | 0.821 | 1.23
CCOC(=O)[C@H](CCc1ccccc1)N[C@H]1CCCN2CCC[C@@H](C(=O)O)N2C1=O [Cilazapril Monohydrate] | 1.14 | 1.31 | 0.828 | 1.03 |  | 1.38
Cc1cc(NC(=O)Nc2ccc(N(C)C)cc2)c2cc(F)cc(F)c2n1 | 0.716 | 1.16 | 0.704 | 0.943 |  | 0.985
CC(C)[C@H](O)C(=O)N[C@@H](C)C(=O)N[C@@H]1C(=O)N(C)CCc2ccccc21 | 1.12 | 1.34 | 1.12 | 1.22 |  | 1.03
NCCCCCC(=O)O | 0.84 | 1.89 | 2.26 | 1.67 |  | 1.43
CCOC(=O)c1ccc(NC2CCCCC2)c(N)c1 [Ferrostatin-1 (Fer-1)] | 0.915 | 1.54 | 1.71 | 1.18 | 0.921 | 1.09
CNC(=O)[C@H](Cc1ccccc1)NC(=O)[C@H](CC(C)C)[C@H](CSc1cccs1)C(=O)NO [Batimastat (BB-94)] | 1.52 | 1.51 | 1.25 | 1.68 | 2.06 | 1.53
CCCCOc1c(C(=O)c2c(F)cc(C)cc2F)c[nH]c2nncc1-2 | 1.55 | 2.16 | 1.61 | 1.37 |  | 2.1
CN(C)Cc1cccc(N/C(=C2\C(=O)Nc3cc(C(N)=O)ccc32)c2ccccc2)c1 | 1.11 | 1.06 | 1.33 | 2.56 |  | 1.22
CC(C)C[C@@H](C(=O)N[C@H](C(=O)OC1CCCC1)c1ccccc1)[C@H](O)C(=O)NO [Tosedostat (CHR2797)] | 0.679 | 1.35 | 0.893 | 1.15 |  | 1.27
CCc1c(C(=O)NCCc2ccc(N3CCCCC3)cc2)[nH]c2ccc(Cl)cc12 | 1.69 | 1.48 | 1.01 | 1.21 |  | 1.47
COCCOc1ccc2c(c1)ncn2-c1ccc2cccc(N3CCC(N)CC3)c2n1 | 2.57 | 3.24 | 3.51 | 3.61 |  | 3.88
C=CCn1c(=O)c2cnc(Nc3ccc(N4CCN(C)CC4)cc3)nc2n1-c1cccc(C(C)(C)O)n1 | 3.28 | 2.56 | 2.52 | 3.63 |  | 3.95
Nc1cccc(-c2cc3c(Oc4cccc(O)c4)ncnc3[nH]2)c1 | 1.73 | 3.48 | 1.62 | 2.71 |  | 3.29

Structure (SMILES) | Euclidean distance (786-O) | Euclidean distance (A549) | Euclidean distance (DU145) | Euclidean distance (FB) | Euclidean distance (HEPG2) | Euclidean distance (OVCAR4)
C[C@@H]1C(=O)O[C@H]2C[C@@]34[C@H]5C[C@@H](C(C)(C)C)[C@]36[C@@H](OC(=O)[C@@H]6O)O[C@@]4(C(=O)O5)[C@]21O [Ginkgolide A] | 0.788 | 1.51 | 1.93 | 1.46 |  | 1.21
Cn1c(=O)c2[nH]cnc2n(C)c1=O [Aminophylline] | 1.11 | 1.06 | 0.75 | 0.798 | 0.585 | 0.841
CN(C)Cc1cccc(N=C(c2ccccc2)c2c(O)[nH]c3cc(C(=O)N(C)C)ccc23)c1 | 0.777 | 0.99 | 1.08 | 3.16 |  | 1.3
C[C@@]1(c2cc(-c3cncnc3)c(F)cc2F)CCSC(N)=N1 | 2.11 | 1.07 | 1.06 | 1.09 |  | 0.965
C[C@@H]1CN(CC(=O)Nc2ccc3c(c2)Cc2cccc(-c4cc(=O)cc(N5CCOCC5)o4)c2S3)C[C@H](C)O1 | 1.16 | 1.25 | 1.41 | 1.37 |  | 2.14
Cc1ccc2c(=O)c3cccc(CC(=O)O)c3oc2c1C [DMXAA (Vadimezan)] | 2.33 | 0.921 | 1.14 | 1.4 |  | 1.04
CCN(CC)CCOC(=O)C(c1ccccc1)c1ccccc1 [Adiphenine HCl] | 1.67 | 0.625 | 0.633 | 1.43 |  | 0.992
CC(C)c1cnn2c(NCc3ccccc3)cc(NCCCCCCN)nc12 | 0.657 | 0.869 | 0.933 | 0.961 |  | 1.08
CNC(=O)CN(CCN(CCN(CC(=O)[O-])CC(=O)NC)CC(=O)[O-])CC(=O)[O-].[Gd+3] [Gadodiamide] | 0.953 | 1.55 | 1.5 | 0.962 |  | 1.1
O=C(NOCC(O)CO)c1cc(Br)c(F)c(F)c1Nc1ccc(I)cc1F (configuration not stated) | 1.97 | 2.76 | 1.78 | 2.89 |  | 1.17
NS(=O)(=O)c1cc2c(cc1Cl)NCNS2(=O)=O [Hydrochlorothiazide] | 1.82 | 1.08 | 1.44 | 1.02 |  | 0.927
CC(C)=CCC/C(C)=C/CC/C(C)=C/CC/C(C)=C/CC/C(C)=C/CC/C(C)=C/CC1=C(C)C(=O)c2ccccc2C1=O [Vitamin K2] | 1.17 | 1.16 | 1.1 | 0.823 | 0.747 | 1.54
N=c1ccn2c(n1)O[C@H]1[C@H](O)[C@@H](CO)O[C@H]12 [Cyclocytidine HCl] | 3.43 | 2.7 | 2.45 | 3.66 |  | 4.57
COc1cc(NS(=O)(=O)c2ccc(N)cc2)nc(OC)n1 [Sulphadimethoxine] | 1.31 | 1.11 | 1.61 | 1.62 |  | 1.44
c1ccc(C2CN3CCSC3=N2)cc1 (single isomer, unassigned; (-)) [(-)-Tetramisole] | 1.24 | 1.23 | 0.518 | 0.965 |  | 2.19
Cc1ccc(-n2nc(C(C)(C)C)cc2NC(=O)Nc2ccc(OCCN3CCOCC3)c3ccccc23)cc1 [BIRB 796 (Doramapimod)] | 1.54 | 0.959 | 1.2 | 1.38 |  | 1.21
COC(=O)c1ccc2c(C(=Nc3ccc(N(C)C(=O)CN4CCN(C)CC4)cc3)c3ccccc3)c(O)[nH]c2c1 [Nintedanib Ethanesulfonate Salt] | 3.68 | 3.84 | 2.5 | 4.88 | 3.9 | 4.19
CCN(CC)C(=O)[C@@]1(c2ccccc2)C[C@H]1CN [Levomilnacipran Hydrochloride] | 0.986 | 0.786 | 1.17 | 1.23 | 0.649 | 0.997
Clc1ccc(C2(c3ccc(-c4cn[nH]c4)cc3)CCNCC2)cc1 | 2.95 | 3.29 | 3.8 | 4.67 |  | 3.48
NC(=O)c1ncn([C@@H]2O[C@H](CO)[C@@H](O)[C@H]2O)c1N [Acadesine] | 1 | 1.3 | 0.856 | 1.35 |  | 0.909
C=CCc1cc(OC)c(O)c(C(=O)NCCO)c1 [Alibendol] | 2.26 | 0.655 | 0.743 | 0.938 |  | 0.912
COc1cc(Nc2nc3ccccc3nc2NS(=O)(=O)c2ccc(NC(=O)c3ccc(C)c(OC)c3)cc2)cc(OC)c1 | 0.677 | 1.26 | 1.17 | 0.743 |  | 1.07
CC(C(=O)O)c1ccc2c(c1)[nH]c1ccc(Cl)cc12 (configuration not stated) [Carprofen] | 1.08 | 0.684 | 0.84 | 1.38 | 0.421 | 1.11
NC(=O)Nc1cc(-c2cccc(F)c2)sc1C(=O)N[C@H]1CCCNC1 | 3.38 | 3.15 | 3.87 | 3.82 |  | 4.24
